In PubChem BioAssay (Tox21) one finds Potency and outcome data, which are given here for 16 compounds.

Molecules are shown by their SMILES. Records with an inconclusive call do not appear. Unmarked numbers belong to inactive results. Activity calls are given as the source filed them. Unless noted, calls follow the shape of the dose curve; as a rule, active = well fitted curve in the direction sought with a large enough effect in the repeat runs; inconclusive = weak or mixed curves; inactive = no such curve, though single readings can be large; an effect the other way counts as inactive or inconclusive.

Assay [1] addresses Aryl hydrocarbon receptor (Homo sapiens) (UniProt P35869). In words: qHTS assay to identify small molecule that activate the aryl hydrocarbon receptor (AhR) signaling pathway (AID 743085). Also: nearly all actives have a fitted effect of over 15% in size. Also: potency is read from the fitted curve at half-maximal effect.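 As to activation: HG2L7.5c1 human HepG2 liver cells with stably integrated DRE-driven firefly reporter; series mostly up to about 70 µM.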 A digest of the protocol:
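Reporter assay in engineered HepG2 line HG2L7.5c1, whose plasmid carries twenty dioxin responsive elements upstream of firefly luciferase. Treatment lasted 24 h at 37C; ONE-Glo luminescence gauged induction.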
In general terms: Quantitative high-throughput screening tests each substance at several concentrations.

Assay [2] in a line: qHTS assay to identify small molecule that activate the aryl hydrocarbon receptor (AhR) signaling pathway - cell viability counter screen (AID 743086). Also: nearly all actives have a fitted effect of over 45% in size. Also: potency is read from the fitted curve at half-maximal effect. A digest of the protocol:
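HepG2-AhR-luc (HG2L7.5c1) cells, 4000/well, treated 24 h at 37 C with compound; viability measured as CellTiter-Fluor fluorescence after 30 min in the same wells as the luciferase read.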

Assay [3] has as its target Peroxisome proliferator-activated receptor gamma (Homo sapiens) (UniProt P37231). As to the kind of experiment: qHTS assay to identify small molecule agonists of the peroxisome proliferator-activated receptor gamma (PPARg) signaling pathway (AID 743094; active = well fitted activation curve with a large enough effect in the signal ratio in the repeat runs, not every such curve was filed as active; the % refers to the signal ratio). A digest of the protocol:
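Cell-based bla reporter, HEK293H background, PPARg-driven UAS. Pre-incubation 5 h, 37C, 5% CO2. Compound 17 h, 37C. Substrate 1 h RT; fluorescence.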

Assay [4] in a line: qHTS assay to identify small molecule antagonists of the peroxisome proliferator-activated receptor gamma (PPARg) signaling pathway - cell viability counter screen (AID 743194). Also: nearly all actives have a fitted effect of over 55% in size. A digest of the protocol:
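Cytotoxicity counter screen in PPARg-bla HEK293H cells, same wells as reporter assay. Compounds plus 50 nM rosiglitazone (final) for 17 h at 37 C, then viability read by CellTiter-Glo luminescence.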

Assay [5] can be described thus: qHTS assay for small molecule agonists of the antioxidant response element (ARE) signaling pathway - cell viability counter screen (AID 743203; calls by dose curve; also: nearly all actives have a fitted effect of over 55% in size). Put shortly: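 Measured in the same wells as the beta-lactamase ARE reporter, this read-out is CellTiter-Glo luminescence from HepG2 ARE-bla cells given compounds for 16 hrs.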
Assay [6] can be described thus: qHTS assay for small molecule activators of the heat shock response signaling pathway - cell viability counter screen (AID 743209). Also: nearly all actives have a fitted effect of over 50% in size. A digest of the protocol:
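Same-well multiplex: after 2.5 h room-temperature incubation with LiveBLAzer B/G substrate and fluorescence reading, CellTiter-Glo reagent was added to HSE-bla HeLa cells that had received compound for 5 h at 37 C; luminescence read after 30 min.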

Assay [7] is described as follows: qHTS assay for small molecule activators of the heat shock response signaling pathway (AID 743210; active = well fitted activation curve with a large enough effect in the signal ratio in the repeat runs, with a control signal flat, not every such curve was filed as active; the % refers to the signal ratio;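 also: HeLa cells with beta-lactamase reporter driven by heat shock elements; series mostly up to about 63 µM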). A digest of the protocol:
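Following overnight attachment, HSE-bla HeLa cells received test compounds for 5 h at 37 C; beta-lactamase activity was then detected via FRET substrate fluorescence.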

Assay [8] can be described thus: qHTS assay to identify small molecule agonists of the peroxisome proliferator-activated receptor delta (PPARd) signaling pathway - cell viability counter screen (AID 743211). Also: nearly all actives have a fitted effect of over 55% in size. Put shortly:
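Multiplexed format: after the 2 h room-temperature LiveBLAzer B/G FRET step, CellTiter-Glo was added to the same wells. Luminescence after 30 min gave cell viability; compound exposure was 17 h at 37C.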

Assay [9] addresses Peroxisome proliferator-activated receptor delta (Homo sapiens) (UniProt Q03181). As to the kind of experiment: qHTS assay to identify small molecule agonists of the peroxisome proliferator-activated receptor delta (PPARd) signaling pathway (AID 743212; calls by dose curve). A digest of the protocol: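 Tox21 library screened in GeneBLAzer PPARd UAS-bla HEK293H cells. After compound treatment at 37 C, a FRET-based beta-lactamase substrate was applied for 2 h and fluorescence recorded.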

Assay [10] is described as follows: qHTS assay to identify small molecule antagonists of the peroxisome proliferator-activated receptor delta (PPARd) signaling pathway - cell viability counter screen (AID 743213). Also: nearly all actives have a fitted effect of over 50% in size. Put shortly:
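PPARd-bla HEK293H cells were treated with compounds plus agonist L165041 (300 nM final) for 17 h at 37 C. Viability was then read in the same wells by CellTiter-Glo luminescence after 30 min at room temperature.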

The target in assay [11] is Peroxisome proliferator-activated receptor delta (Homo sapiens) (UniProt Q03181). In words: qHTS assay to identify small molecule antagonists of the peroxisome proliferator-activated receptor delta (PPARd) signaling pathway (AID 743215; active = well fitted inhibition curve with a large enough effect in the signal ratio in the repeat runs, not every such curve was filed as active; the % refers to the signal ratio;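 also: cells stimulated with agonist L165041 at 300 nM final during compound exposure; series mostly up to about 62 µM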). Put shortly: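 Fluorescence from cleaved LiveBLAzer B/G FRET substrate (2 h, room temperature) reports PPARd-driven beta-lactamase in HEK293H UAS-bla cells. Cells had been treated 17 h at 37 C with compound plus 300 nM final L165041.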

For assay [12], the target named is Bile acid receptor (Homo sapiens) (UniProt Q96RI1). As to the kind of experiment: qHTS assay to identify small molecule antagonists of the farnesoid-X-receptor (FXR) signaling pathway (AID 743217; active = well fitted inhibition curve with a large enough effect in the signal ratio in the repeat runs, not every such curve was filed as active; the % refers to the signal ratio). A digest of the protocol:
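FRET fluorescence after 2 h room-temperature LiveBLAzer loading gives the readout. Prior step: FXR-bla HEK 293T cells, seeded and incubated 5 h, received test compounds plus 50 uM final CDCA for 16 h at 37 °C.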

A short description of assay [13]: qHTS assay to identify small molecule agonists of the farnesoid-X-receptor (FXR) signaling pathway - cell viability counter screen (AID 743218). Also: nearly all actives have a fitted effect of over 45% in size. Put shortly:
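Readout: CellTiter-Glo luminescence, 30 min RT, multiplexed after the FXR-bla FRET reading. HEK 293T FXR-UAS-bla cells received compound 5 h post-plating and were incubated 16 h at 37 C.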

The target of assay [14] is Bile acid receptor (Homo sapiens) (UniProt Q96RI1). In words: qHTS assay to identify small molecule agonists of the farnesoid-X-receptor (FXR) signaling pathway (AID 743220; active = well fitted activation curve with a large enough effect in the signal ratio in the repeat runs, not every such curve was filed as active; the % refers to the signal ratio). Put shortly: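 FXR-UAS-bla HEK 293T cells carrying a UAS-driven beta-lactamase reporter were plated for 5 h at 37C/5% CO2, then exposed to DMSO-dissolved Tox21 10K compounds for 16 h at 37C. A LiveBLAzer B/G FRET substrate was loaded for 2 h at room temperature before fluorescence reading.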

Assay [15] in a line: qHTS assay to identify small molecule antagonists of the farnesoid-X-receptor (FXR) signaling pathway - cell viability counter screen (AID 743221; active = well fitted cell-killing curve with a large enough effect in the repeat runs, not every such curve was filed as active; also: nearly all actives have a fitted effect of over 50% in size). Put shortly: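 CellTiter-Glo, 30 min RT, luminescence; same wells as the LiveBLAzer FRET read. Cells: FXR-UAS-bla HEK 293T. Treatment: compound with chenodeoxycholic acid 50 uM final, 16 h at 37 C.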
Assay [16] has as its target Peroxisome proliferator-activated receptor gamma (Homo sapiens) (UniProt P37231). In words: qHTS assay to identify small molecule antagonists of the peroxisome proliferator-activated receptor gamma (PPARg) signaling pathway (AID 743191; calls by dose curve; also: series mostly up to about 63 µM; nearly all actives have a fitted effect of over 30% in size). A digest of the protocol:
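GeneBLAzer PPARg UAS-bla HEK293H cells, 5 h post-plating, exposed to compounds 17 h at 37C. LiveBLAzer B/G FRET substrate added for 1 h at room temperature; beta-lactamase reporter read by fluorescence intensity.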

Assay [17] has as its target Vitamin D3 receptor (Homo sapiens) (UniProt P11473). As to the kind of experiment: qHTS assay to identify small molecule agonists of the vitamin D receptor (VDR) signaling pathway (AID 743222; calls by dose curve). Put shortly: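 Following 4 h attachment at 37C, VDR-bla cells (2,000 per well) received DMSO-dissolved compounds or controls. After 16 h incubation, LiveBLAzer B/G FRET substrate was added and fluorescence read 2 h later at room temperature.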

For assay [18] the target is unchanged. As to the kind of experiment: qHTS assay to identify small molecule antagonists of the vitamin D receptor (VDR) signaling pathway (AID 743223; active = well fitted inhibition curve with a large enough effect in the signal ratio in the repeat runs, not every such curve was filed as active; the % refers to the signal ratio). Put shortly: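 After VDR-bla cells are plated and left 4 h at 37C, DMSO-dissolved compounds and 3 nM (final) calcitriol agonist are added. Incubation continues 16 h at 37C; FRET beta-lactamase substrate then develops 2 h at room temperature.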

Assay [19] in a line: qHTS assay for small molecule agonists of the antioxidant response element (ARE) signaling pathway (AID 743202; active = well fitted activation curve with a large enough effect in the signal ratio in the repeat runs, not every such curve was filed as active; the % refers to the signal ratio). A digest of the protocol: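 HepG2 ARE-bla cells; 16 h treatment at 37 C; FRET-based beta-lactamase fluorescence read after 2 h substrate incubation at room temperature.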
Assay [20] is described as follows: qHTS assay to identify aromatase inhibitors - cell viability counter screen (AID 743084).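 Also: cells stimulated with testosterone during compound exposure; nearly all actives have a fitted effect of over 55% in size.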

Chain of Vitamin D3 receptor (Homo sapiens) (P11473 whole entry, looked up): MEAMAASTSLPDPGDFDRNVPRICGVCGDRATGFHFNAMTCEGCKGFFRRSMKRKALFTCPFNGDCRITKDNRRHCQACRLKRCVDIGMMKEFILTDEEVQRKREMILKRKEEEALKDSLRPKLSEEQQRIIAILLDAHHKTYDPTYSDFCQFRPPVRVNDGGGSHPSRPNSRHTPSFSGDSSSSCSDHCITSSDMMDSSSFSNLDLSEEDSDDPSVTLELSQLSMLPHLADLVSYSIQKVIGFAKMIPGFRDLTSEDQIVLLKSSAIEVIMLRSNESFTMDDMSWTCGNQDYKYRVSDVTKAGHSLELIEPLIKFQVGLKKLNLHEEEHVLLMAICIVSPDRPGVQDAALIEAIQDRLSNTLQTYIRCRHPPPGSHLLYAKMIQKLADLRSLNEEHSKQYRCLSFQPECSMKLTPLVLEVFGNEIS
Chain of Aryl hydrocarbon receptor (Homo sapiens) (P35869 whole entry, looked up): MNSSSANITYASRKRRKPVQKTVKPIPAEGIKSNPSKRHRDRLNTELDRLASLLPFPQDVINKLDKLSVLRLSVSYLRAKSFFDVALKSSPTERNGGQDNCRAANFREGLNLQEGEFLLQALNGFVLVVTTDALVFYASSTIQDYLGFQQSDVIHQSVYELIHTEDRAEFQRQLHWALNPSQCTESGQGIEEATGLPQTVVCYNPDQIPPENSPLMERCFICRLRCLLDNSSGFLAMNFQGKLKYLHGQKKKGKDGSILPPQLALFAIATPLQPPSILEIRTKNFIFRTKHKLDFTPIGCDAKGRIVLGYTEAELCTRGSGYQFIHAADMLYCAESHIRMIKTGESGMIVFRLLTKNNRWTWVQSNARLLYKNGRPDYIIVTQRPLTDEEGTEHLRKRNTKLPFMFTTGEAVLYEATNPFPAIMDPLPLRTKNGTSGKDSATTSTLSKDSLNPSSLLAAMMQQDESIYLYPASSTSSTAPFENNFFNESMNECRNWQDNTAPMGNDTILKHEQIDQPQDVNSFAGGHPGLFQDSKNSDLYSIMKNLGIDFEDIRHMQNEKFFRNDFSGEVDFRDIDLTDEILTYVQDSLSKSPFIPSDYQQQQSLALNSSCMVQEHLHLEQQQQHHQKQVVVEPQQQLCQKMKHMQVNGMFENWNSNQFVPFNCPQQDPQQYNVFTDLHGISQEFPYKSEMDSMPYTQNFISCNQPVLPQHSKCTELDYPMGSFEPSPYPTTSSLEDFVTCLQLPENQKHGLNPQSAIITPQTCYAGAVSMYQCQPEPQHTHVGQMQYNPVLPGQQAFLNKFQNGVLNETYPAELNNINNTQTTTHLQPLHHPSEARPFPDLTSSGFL
Chain of Peroxisome proliferator-activated receptor gamma (Homo sapiens) (P37231 whole entry, looked up): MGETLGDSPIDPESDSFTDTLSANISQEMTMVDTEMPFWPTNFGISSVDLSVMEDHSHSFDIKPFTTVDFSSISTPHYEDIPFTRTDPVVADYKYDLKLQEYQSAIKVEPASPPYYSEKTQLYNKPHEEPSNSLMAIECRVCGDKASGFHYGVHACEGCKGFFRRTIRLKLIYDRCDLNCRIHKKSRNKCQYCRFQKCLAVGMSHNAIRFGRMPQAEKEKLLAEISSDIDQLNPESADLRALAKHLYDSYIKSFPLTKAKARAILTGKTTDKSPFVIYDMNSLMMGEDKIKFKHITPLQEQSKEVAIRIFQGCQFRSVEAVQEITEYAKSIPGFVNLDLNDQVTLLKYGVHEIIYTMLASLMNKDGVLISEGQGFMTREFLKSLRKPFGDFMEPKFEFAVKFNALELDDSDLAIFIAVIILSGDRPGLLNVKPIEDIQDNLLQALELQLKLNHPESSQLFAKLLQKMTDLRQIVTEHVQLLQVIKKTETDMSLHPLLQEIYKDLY
Chain of Peroxisome proliferator-activated receptor delta (Homo sapiens) (Q03181 whole entry, looked up): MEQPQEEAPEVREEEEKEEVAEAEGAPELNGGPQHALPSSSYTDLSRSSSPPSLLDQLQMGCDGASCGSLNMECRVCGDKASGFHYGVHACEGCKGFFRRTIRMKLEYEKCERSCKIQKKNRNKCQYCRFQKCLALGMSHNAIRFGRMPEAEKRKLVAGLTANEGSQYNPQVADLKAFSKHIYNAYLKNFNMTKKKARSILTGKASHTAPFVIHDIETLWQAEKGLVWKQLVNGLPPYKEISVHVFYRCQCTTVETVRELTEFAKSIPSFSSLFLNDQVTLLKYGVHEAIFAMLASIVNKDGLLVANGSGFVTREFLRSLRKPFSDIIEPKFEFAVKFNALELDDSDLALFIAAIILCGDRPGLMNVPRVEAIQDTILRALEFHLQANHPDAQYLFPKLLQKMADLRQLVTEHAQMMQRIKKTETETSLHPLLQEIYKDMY
Chain of Bile acid receptor (Homo sapiens) (Q96RI1 whole entry, looked up): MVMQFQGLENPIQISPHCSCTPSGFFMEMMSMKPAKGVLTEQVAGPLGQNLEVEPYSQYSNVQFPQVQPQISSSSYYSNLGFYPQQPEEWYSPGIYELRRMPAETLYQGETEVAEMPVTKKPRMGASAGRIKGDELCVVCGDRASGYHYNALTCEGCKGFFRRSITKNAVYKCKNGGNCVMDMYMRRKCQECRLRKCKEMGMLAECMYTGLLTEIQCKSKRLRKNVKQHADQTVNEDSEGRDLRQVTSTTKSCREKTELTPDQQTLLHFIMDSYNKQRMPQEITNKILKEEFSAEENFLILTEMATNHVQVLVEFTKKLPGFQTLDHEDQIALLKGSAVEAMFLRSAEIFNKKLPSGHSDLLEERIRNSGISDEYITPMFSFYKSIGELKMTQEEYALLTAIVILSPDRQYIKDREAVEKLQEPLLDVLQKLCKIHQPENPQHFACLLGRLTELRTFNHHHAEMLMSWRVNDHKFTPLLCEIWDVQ

On to `CN(CCOc1ccc(NS(C)(=O)=O)cc1)CCc1ccc(NS(C)(=O)=O)cc1`, for which the Potency result in assay [1], in [2], in assay [12], in assay [13] and in assay [14] was “inactive” each time. Besides, the call in assay [3], in assay [4], in assay [5], in assay [6], in assay [7] and in [8] was inactive. The compound was classed as inactive in assay [9], in assay [10], in assay [11] and in assay [15].
With `Cc1cccc(OCC(O)CNC(C)(C)C)c1C` (configuration not stated), the Potency entry in [16] and in assay [13] was “inactive” in each case. The call in assay [4], in [5], in assay [6], in assay [7], in [8] and in assay [10] was inactive. Moreover, the outcome in assay [15], in assay [17] and in [18] was inactive.
As for `NS(=O)(=O)c1cc2c(cc1Cl)CN(C1CCCCC1)C2=O`, the Potency result in assay [16], in assay [19], in assay [12], in assay [13] and in assay [14] was “inactive” each time. For the same compound, the compound was classed as inactive in assay [4], in assay [5], in assay [6], in assay [7], in assay [8] and in [10]. Besides, the result in assay [15] and in assay [18] was inactive.
In the case of `O=C(c1ccc(O)cc1)c1ccc(O)c(O)c1O`, in [1], the Potency was 61.4 µM (active). The result in [3], in assay [4], in assay [5], in [8], in [9] and in assay [10] was inactive. Besides, the compound was called inactive in assay [11], in assay [17] and in assay [18]. The Potency entry in [19], in assay [12], in [13] and in assay [14] was “inactive” throughout.
On to `COc1ccc2c(c1OC)C(=O)O[C@@H]2[C@H]1c2c(cc3c(c2OC)OCO3)CCN1C`, for which the Potency in [2] was 29.8 µM (active). The call in [4], in [5], in assay [7], in [8], in assay [9] and in assay [15] was inactive. Further, the compound was called inactive in assay [17]. In addition, the Potency result in assay [19] and in [13] was “inactive” in each case.
`Cc1[nH]cnc1-c1ccc(Cl)cc1`: the Potency entry in assay [16], in assay [19] and in [13] was “inactive” each time. In addition, the call in [4], in assay [5], in assay [7], in assay [8], in assay [9] and in assay [10] was inactive. Moreover, the compound was classed as inactive in [11] and in assay [15].
With `O=P(O)(O)OP(=O)(O)O`, the Potency result in assay [2] and in [13] was “inactive” throughout. In addition, the compound was classed as inactive in assay [4], in [5], in assay [6], in [8], in [10] and in [15]. In addition, the result in assay [17] and in [18] was inactive.
Take `Cc1ccccc1C(=O)Nc1ccc(C(=O)N2CCCC(N(C)C)c3ccccc32)cc1` (configuration not stated): the call in assay [4], in [5], in [6], in assay [8], in assay [10] and in assay [15] was inactive. For the same compound, in assay [17], the call was inactive. For the same compound, the Potency result in assay [13] and in assay [14] was “inactive” throughout.
Regarding `Brc1ccc(-c2ccccc2)cc1`, the Potency result in assay [1], in [2], in [19] and in [13] was “inactive” in each case. The call in assay [4], in [5], in assay [6], in [7], in assay [8] and in assay [10] was inactive. Also, the result in [15], in assay [17] and in assay [18] was inactive.
Turning to `O=C(O)c1cc(Cl)cc([N+](=O)[O-])c1Cl`, the Potency entry in [1], in assay [2], in assay [16], in assay [12], in [13] and in assay [14] was “inactive” throughout. For the same compound, the compound was called inactive in assay [3], in assay [4], in [5], in assay [6], in assay [8] and in assay [10]. Besides, the call in assay [15], in assay [17] and in [18] was inactive.
In the case of `CCC(C)NC(N)=O` (configuration not stated), the Potency result in assay [2], in [19] and in [13] was “inactive” in each case. Further, the call in assay [3], in assay [4], in assay [5], in assay [6], in [7] and in assay [8] was inactive. The call in assay [9], in [10], in assay [11], in [15], in assay [17] and in [18] was inactive.
Consider `CCN(CC)CC(=O)Nc1c(C)cccc1C`, for which the Potency entry in assay [20], in [2], in [19], in [12], in [13] and in [14] was “inactive” in each case. In addition, the outcome in assay [4], in assay [5], in assay [6], in [7], in assay [8] and in assay [15] was inactive.
As to `COc1cc(N)ccc1C`, the Potency entry in [2], in assay [12], in [13] and in assay [14] was “inactive” each time. The compound was called inactive in assay [5], in [6], in assay [7], in [8], in assay [9] and in assay [10]. Also, the outcome in assay [11], in [15], in assay [17] and in [18] was inactive.
In the case of `COc1ccc2nc(SCc3ncc(C)c(OC)c3C)[nH]c2c1`, the Potency entry in assay [16], in assay [19] and in [13] was “inactive” in each case. For the same compound, the outcome in assay [4], in assay [5], in assay [6], in assay [8], in assay [9] and in [10] was inactive. Also, the compound was called inactive in assay [11], in [15] and in assay [17].
`CC(C)=CCOC(=O)c1ccccc1`: the Potency entry in [2] and in [13] was “inactive” in each case. In addition, the result in [4], in [5], in assay [6], in assay [7], in [8] and in assay [9] was inactive. In addition, the outcome in assay [10], in [11] and in assay [15] was inactive.
Consider `CCC(C)(CCC(C)C)C(=O)O` (configuration not stated), for which the Potency entry in assay [2], in assay [19] and in [13] was “inactive” throughout. Also, the compound was classed as inactive in assay [4], in assay [5], in assay [6], in assay [8], in assay [9] and in assay [10]. The outcome in assay [11], in assay [15] and in assay [18] was inactive.
